Shown are actives, neighbours in structure and some others; about 19% of the full set was active somewhere.
TDP1 block – qHTS Assay for Inhibitors of Tyrosyl-DNA Phosphodiesterase (TDP1); 350,000 compounds, 0.28% hits; Tyrosyl-DNA phosphodiesterase 1 (Homo sapiens), Q9NUW8; AID 485290, 2010; Potency, µM (series often up to 130 µM), without a hit: at the highest dose activity change, negative = inhibition, hits mostly inhibitors; recombinant TDP1, AlphaScreen DNA substrate cleavage; also: potency is read from the fitted curve at half-maximal effect; nearly all actives have a fitted effect of over 40% in size
Target sequence (Q9NUW8 whole entry, looked up): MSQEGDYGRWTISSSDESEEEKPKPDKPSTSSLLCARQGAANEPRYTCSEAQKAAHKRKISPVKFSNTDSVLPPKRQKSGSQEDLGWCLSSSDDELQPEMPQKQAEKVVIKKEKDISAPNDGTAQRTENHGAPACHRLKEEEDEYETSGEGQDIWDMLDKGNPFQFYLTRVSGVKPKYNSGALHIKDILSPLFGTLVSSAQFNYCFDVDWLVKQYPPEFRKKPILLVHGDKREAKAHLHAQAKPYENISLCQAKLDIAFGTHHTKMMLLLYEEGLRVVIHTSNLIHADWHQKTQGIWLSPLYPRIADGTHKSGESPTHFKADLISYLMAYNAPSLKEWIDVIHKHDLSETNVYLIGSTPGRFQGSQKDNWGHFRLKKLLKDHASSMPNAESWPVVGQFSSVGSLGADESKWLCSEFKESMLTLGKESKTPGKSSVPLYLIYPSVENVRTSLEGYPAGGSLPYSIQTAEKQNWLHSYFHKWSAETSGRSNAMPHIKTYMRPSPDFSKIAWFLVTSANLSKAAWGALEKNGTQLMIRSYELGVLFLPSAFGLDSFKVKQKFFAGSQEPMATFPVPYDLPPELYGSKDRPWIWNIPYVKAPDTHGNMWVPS
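E. coli-derived human Tdp1, 1 nM final. Cpd preinc 15 min RT; substrate 15 nM final, 5 min RT; AS bead mix 10 ug/ml final, 10 min RT. Signal loss = tyrosine-FITC cleavage. No-enzyme wells = max signal.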
IL1B secr inh – qHTS for Inhibitors of Inflammasome Signaling: IL-1-beta AlphaLISA Primary Screen. activity change, % at 57.5 µM. THP-1 LPS/ATP IL-1B secretion, AlphaLISA, 16 h; active compounds read low. 360,000 compounds, 4.7% hits. AID 743279, 2014; in the data active = activity change below about -50%; inconclusive = mostly about -30% to -49%
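THP-1 cells pretreated 1 hr with compounds (up to 57.5 uM final), then stimulated with LPS (250 ng/mL final) plus ATP (1.25 mM final); secreted IL-1B measured by AlphaLISA after 16 hr, decreased signal indicating inhibition.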
DT40 TDP1 CPT – qHTS for Inhibitors of human tyrosyl-DNA phosphodiesterase 1 (TDP1): qHTS in cells in presence of CPT | Potency, µM (top dose mostly 46.2 µM), inactives show at the top dose activity change, negative = growth inhibition, most hits filed as inhibitors | 420,000 compounds, 12% hits | chicken DT40 Tdp1-/-;hTDP1 cells + 20 nM CPT, ATP luminescence, 48 h; also: potency is read from the fitted curve at half-maximal effect; nearly all actives have a fitted effect of over 55% in size
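Chicken DT40 Tdp1-/- cells stably complemented with human TDP1 were seeded at 400 cells/well in medium containing 20 nM camptothecin, exposed to pin-transferred compounds, and grown at 37 °C for at least 48 hr. Viability was read as ATP luminescence.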
DT40 TDP1 no CPT – qHTS for Inhibitors of human tyrosyl-DNA phosphodiesterase 1 (TDP1): qHTS in cells in absence of CPT; DT40 Tdp1-/- hTDP1 cells, no CPT, ATP luminescence, 48 h; Potency, µM (top dose mostly 46.2 µM), inactives show at the highest dose activity change, negative = growth inhibition, hits mostly inhibitors; 420,000 compounds, 15% hits; AID 686978, 2013; also: potency is read from the fitted curve at half-maximal effect; nearly all actives have a fitted effect of over 55% in size
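Compound effects on proliferation are scored in DT40 Tdp1-/-;hTDP1 cells in the absence of CPT. ATP levels (CellTiter-Glo luminescence) are recorded after a ≥48 hr, 37 °C incubation.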
ELG1 repair inh – qHTS screen for small molecules that inhibit ELG1-dependent DNA repair in human embryonic kidney (HEK293T) cells expressing luciferase-tagged ELG1; HEK293T ELG1-luciferase reporter, luminescence, 16 h; DNA damage induced by 5-fluorouridine; Potency, µM (series often up to 46.1 µM), without a hit: at the top dose activity change, negative = inhibition, actives largely listed as inhibitors; 330,000 compounds, 2.3% hits; also: potency is read from the fitted curve at half-maximal effect; nearly all actives have a fitted effect of over 55% in size
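Reporter activity after DNA damage by 5-fluorouridine is monitored. Compound-treated cells incubate 16 hr at 37 °C, then ONE-Glo is added for 30 min before luminescence reading.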
Giardia kill – Small Molecules that selectively kill Giardia lamblia: qHTS; AID 540267, 2011; activity change, % at 7.66 µM, hits read low; 340,000 compounds, 0.15% hits; Giardia lamblia trophozoite viability; in the data active = activity change below about -80%; inconclusive = between about -30% and that limit;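 also: parasites exposed to compound for two days anaerobically before the ATP read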
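Giardia trophozoites, 100 cells per well, were exposed to compounds for 48 hrs at 37 deg C under anaerobic conditions; viability was then read as ATP content by bioluminescence after 15-30 min at room temperature.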
* marks the source's active call; other numbers are inactive results; u = inconclusive; x = no result given; [ ] = dose if it differs, or a comment. Unless noted, calls follow the shape of the dose curve; as a rule, active = well fitted curve in the direction sought with a large enough effect; inconclusive = small, poorly fitted or top-dose-only effect, or another doubt; inactive = no such curve, though single readings can be large; an effect the other way counts as inactive or inconclusive. % is scaled to controls: 0 for no effect and ±100 for the full control effect.

SMILES | TDP1 block | IL1B secr inh | DT40 TDP1 CPT | DT40 TDP1 no CPT | ELG1 repair inh | Giardia kill
CC1(C)OC1COc1c2ccoc2cc2oc(=O)ccc12 (stereo unspecified) | 2.6% | -15.5 | u | -11.1% | 1.6% | -29.2
COc1ccc2c(c1)Oc1ncn(CCN3CCOCC3)c(=N)c1C2c1ccc(OC)c(OC)c1 (stereo unspecified) | 1.9% | x | x | x | x | x
CC(C)(CO)Nc1nc(N2CCCC2)nc(N2CCCC2)n1 | 2.5% | 14.5 | u | 20.6µM* | -7.1% | -14.6
Cc1nccc(-c2cccc(N/N=C(\C#N)C(=O)c3ccccc3)c2)n1 | 5.5% | 4.3 | 20.6µM* | 10.3µM* | 14.6µM* | u
O=C(NC(Cc1ccccc1)C(=O)O)/C(=C/c1cccc([N+](=O)[O-])c1)NC(=O)c1ccco1 (stereo unspecified) | 3.1% | 21.1 | 11.9% | 1.0% | 3.0% | 15.2
O=C(c1ccco1)N1CCC2(CCCN(c3ccncc3)C2)CC1 | x | x | -10.4% | -27.9% | x | x
O=C(c1ccc(Cl)c(Cl)c1)N1CCC(=O)N([C@H](COCc2cccc(C(F)(F)F)c2)Cc2ccccc2)CC1 | x | -12.0 | u | u | x | x
Nc1nc2ccc([N+](=O)[O-])cc2[nH]1 | 7.6% | -21.2 | -10.9% | -25.4% | 0.0% | -5.1
COc1ccc(CN(Cc2cccn2C)S(=O)(=O)c2ccc(F)cc2)cc1 | 9.6% | -13.6 | -5.3% | u | u | -8.1
O=C(OCc1cncs1)c1ccccc1 | -1.2% | 0.9 | 2.9% | -13.6% | -3.4% | 47.1
C=CCNC(=O)/C(C#N)=C/c1c(N2CCN(c3ccc(OC)cc3)CC2)nc2c(C)cccn2c1=O | x | 9.6 | u | 13µM* | u | -2.4
c1ccc2sc(N3CCCN(Cc4nc(-c5cnccn5)no4)CC3)nc2c1 | 6.1% | -3.2 | -29.2% | u | u | -3.4
NC(Cc1ccc(Cl)cc1)c1csc(Nc2ccc(C(=O)NCCCO)cn2)n1 (stereo unspecified) | x | 0.2 | u | u | x | x
CCc1nc2ccc(C(=O)NCc3ccc4c(c3)OCO4)cn2c1N(C)Cc1ccc(OC)cc1 | x | -10.4 | 18.4µM* | 23.1µM* | x | x
C=CCCCCCCCCC(=O)N1CCN(c2cc3c(cc2F)c(=O)c(C(=O)O)cn3CC)CC1 | x | 27.7 | 20.6µM* | u | 2.1% | 0.8
CC(C)CN(C(=O)CCCSc1nc2ccccc2[nH]1)c1c(N)n(Cc2ccccc2)c(=O)[nH]c1=O | -0.3% | -102.5* | 5.5% | -1.7% | 3.3% | -2.1
Cc1cccnc1-c1cccc2c1OC(CNC(=O)/C=C/c1cccs1)C2 (stereo unspecified) | x | x | 18.4%[9.04 µM] | u | x | x
O=C(CC1C(=O)NCCN1CCCc1ccccc1)NCCc1ccccc1Cl (stereo unspecified) | 6.1% | -4.0 | u | u | 10.2% | -5.9
Cc1ccc(NC(=O)c2oc3ccccc3c2NC(=O)c2cc3ccccc3o2)cc1 | 6.4% | x | u | 16.4µM* | x | x
COc1cccc(/C=C2/CN(C)CC3=C2OC(N)=C(C#N)C3c2cccc(OC)c2)c1 (stereo unspecified) | 10.0% | u | 18.4µM* | 16.4µM* | u | -7.1
COc1ccc(CN(Cc2cccn2C)S(=O)(=O)c2cccc(C(F)(F)F)c2)cc1 | 1.3% | 3.7 | 18.4µM* | u | u | 5.2
Cc1nccn1CCC(=O)NC1CCCc2c1cnn2-c1ccc(C(C)(C)C)cc1 (stereo unspecified) | x | u | -66.5% | u | x | x
CCn1cnc2cc(NS(=O)(=O)c3ccc(C)cc3)ccc21 | -7.1% | 18.5 | u | u | u | 7.5
CCCCN1C[C@H](Cc2ccccc2)[C@@H](CC(=O)NC)C1=O | x | 7.8 | 1.0% | -16.6% | x | x

High-throughput results (PubChem)
